Test results from PubChem BioAssay AID504884 (Broad Institute, 2011).
Hit rate of the full screen: of about 360,000 compounds, about 230 (0.064%) were called active. Cut-off read from the data, not from the text of the source: active = activity above about 50% (passing the limit was not always enough); inconclusive = no clear call, values can overlap the other calls. Many of the other results were omitted from the sample, so actives are more common in it than they were.

These molecules were tested on DNA topoisomerase I (Yersinia pestis CO92) (assay: Yersinia pestis topoisomerase I inhibitors, primary screen, biochemical, cleavage product accumulation, plate reader, single point (AID 504884)). Conditions: Y. pestis Topo-I cleavage product accumulation, at 10 µM, stronger effect = higher value.
`O=C(Cc1ccccc1F)NC1CCSc2ccccc21` (stereo unspecified) was tested, and the activity was 5.76% (inactive). For `CCOC(=O)Cn1c(=O)n(Cc2ccc(OC)cc2)c(=O)c2cccnc21`, the activity was 9.56% (inactive). In the case of `CSc1ccccc1NC(=O)COC(=O)CCCOc1ccc(C)cc1`, the activity is reported as 71.8% (active). `Nc1nc(SCC(=O)NN(c2ccccc2)c2ccccc2)n[nH]1` was tested, and the activity was -4.71% (inactive). For `O=C(C[n+]1cc(-c2ccc(Cl)c(Cl)c2)n2c1CCC2)c1cccs1`, the activity was 5.58% (inactive). For `COc1ccc(OC)c(CN2CCN(C(=O)CNC(=O)c3cc(C)cc(C)c3)CC2)c1`, the activity was 9.4% (inactive). In the case of `N#CC(C#N)=CN=c1ccn(Cc2ccc(Cl)cc2Cl)cc1`, the activity is reported as 1.09% (inactive). In the case of `Cc1ccc2c(C)c(C(=O)N3CCC(N4CCC(C(=O)NC5CC5)CC4)CC3)oc2c1`, the activity is reported as -3.85% (inactive). For `COc1ccc(CNCCCNCc2ccc(OC)c(OC)c2)cc1OC`, the activity was 2.69% (inactive). `CCC(CC)C(=O)Nc1c2c(nn1-c1ccc(C)cc1)CS(=O)(=O)C2` was tested, and the activity was -1.49% (inactive). In the case of `Cc1nc(-c2ccc(F)cc2)c(CC(=O)N(C)CC(=O)Nc2c(C)cccc2C)s1`, the activity is reported as 0.373% (inactive). With `CCOc1ccc(NC(=O)CN(C)C(=O)Cn2c(=O)cnc3ccccc32)cc1OCC` the activity was 1.46% (inactive). For `O=C(CSc1nc2cc3c(cc2c(=O)n1CCC1=CCCCC1)OCO3)NCc1ccco1`, the activity was -0.243% (inactive). With `C=CCn1c(SCc2ccccc2)nc2c1c(=O)[nH]c(=O)n2C` the activity was 20.2% (inactive). In the case of `CN(C(=O)CSc1nnc(C2CC2)n1C)C1CCCc2ccccc21` (stereo unspecified), the activity is reported as 9.61% (inactive). In the case of `Cc1cc(N2CCN(c3ccc(F)cc3)CC2)n2ncnc2n1`, the activity is reported as 1.33% (inactive). With `CC(OC(=O)c1ccccc1OCc1ccc(Cl)cc1)C(N)=O` (stereo unspecified) the activity was 4.36% (inactive). In the case of `Cc1ccc2nc(-c3ccc(SCC(=O)Nc4cc(C)on4)nc3)[nH]c2c1`, the activity is reported as 1.96% (inactive). For `CC(C)[C@H](NC(=O)OCc1ccccc1)C(=O)OCc1ccccc1`, the activity was 58.9% (active). `COc1ccc(CN(C)C(=O)CC(c2ccccc2)c2ccccc2)cc1` was tested, and the activity was 51.6% (active). `C[C@H](CO)N1C[C@H](C)[C@@H](CN(C)Cc2ccc(-c3ccccc3)cc2)Oc2ccc(NC(=O)Cn3cnnn3)cc2C1=O` was tested, and the activity was 22.5% (inactive). In the case of `CC(C)CN(C(=O)Cn1c(=O)cnc2ccccc21)C1CCS(=O)(=O)C1` (stereo unspecified), the activity is reported as 1.02% (inactive). In the case of `O=C(NCC(F)(F)F)Nc1nnc(C(F)(F)F)s1`, the activity is reported as 11.4% (inactive). In the case of `CC1CCN(S(=O)(=O)c2ccc(NC(=O)C3CC(=O)N(c4ccccc4)C3)cc2)CC1` (stereo unspecified), the activity is reported as 71.3% (active). `O=c1c2ccccc2ncn1CCCCOc1ccccc1F` was tested, and the activity was 5.21% (inactive). For `Cc1cc(C(=O)O)c(S(C)(=O)=O)s1`, the activity was -6.33% (inactive). For `CN(Cc1ccc(F)cc1)C(=O)COc1ccc2ccccc2c1`, the activity was 27.3% (inactive). `COc1cc(C(=O)OCCCN2CCOCC2)cc(OC)c1OC` was tested, and the activity was -0.169% (inactive). `Cc1ccccc1-c1nc(CS(=O)(=O)CC(=O)N2CCc3ccccc3C2)c(C)o1` was tested, and the activity was 32.1% (inactive). With `O=C(O)c1cc(S(=O)(=O)NC2CCCc3ccccc32)ccc1O` (stereo unspecified) the activity was -3.28% (inactive). For `CCc1ccc(C(=O)OCC(=O)NCC(F)(F)F)cc1`, the activity was 7.38% (inactive). For `N#Cc1cccc(NC(=O)CCC2CCCC2)c1`, the activity was 0.569% (inactive). For `Cc1ccc(F)cc1S(=O)(=O)Nc1cccc(C(=O)N2CCCC(C(N)=O)C2)c1` (stereo unspecified), the activity was 0.477% (inactive). In the case of `CC1CC(C)CN(c2ccc(S(=O)(=O)N3CCOCC3)cc2)C1` (stereo unspecified), the activity is reported as 31.2% (inactive). For `CCc1ccc(OCC(O)CN2CCN(CCO)CC2)cc1` (stereo unspecified), the activity was 5.47% (inactive). For `O=C(NCc1ccccc1)C(c1ccccc1)N(C(=O)c1csnn1)c1ccc(F)cc1` (stereo unspecified), the activity was 26.7% (inactive). `Cc1cnc(C(=O)OCc2c(C)cc(C(C)(C)C)cc2C)cn1` was tested, and the activity was 33.4% (inactive). For `CC(C)(C)N(Cc1ccccc1)C(=O)COC(=O)CCc1c[nH]c2ccccc12`, the activity was 1.59% (inactive). In the case of `CCCCNC1(C#N)CCN(Cc2ccccc2)CC1`, the activity is reported as -6.77% (inactive). `COc1ccc(N(Cc2cc3ccc(C)cc3[nH]c2=O)S(=O)(=O)c2ccccc2)cc1` was tested, and the activity was 29.4% (inactive). In the case of `Cc1cc(C)c(C(N)=O)c(Cl)n1`, the activity is reported as 0.37% (inactive). In the case of `CCc1cc(-c2n[nH]c(=S)n2CC(C)C)cs1`, the activity is reported as 7.56% (inactive). In the case of `N#Cc1ccc(/C=C2\CCn3c2nc2cc(C(=O)O)ccc2c3=O)cc1`, the activity is reported as 5.43% (inactive). With `COc1ccccc1-c1n[nH]c2c1[C@H](C)CC[C@H]2C(C)C` the activity was 29.7% (inactive). In the case of `N/C(=N\OC(=O)CCn1cccc(C(F)(F)F)c1=O)c1ccc(OC(F)(F)F)cc1`, the activity is reported as 0.341% (inactive). `COc1ccc(N2CC(C)Cn3c2nc2c3c(=O)n(Cc3ccccc3F)c(=O)n2C)c(OC)c1` (stereo unspecified) was tested, and the activity was 14.8% (inactive). `C=C1c2cccc(OC)c2O[C@H](C(=O)OCC)[C@@H]1CCCCCC` was tested, and the activity was 39% (inactive). `COC(=O)[C@H]1C[C@H](OC(=O)NCc2ccccc2)[C@@]2(O)CN(S(=O)(=O)c3ccc(C)cc3)CC2[C@H]1C(=O)OC` (stereo partly specified) was tested, and the activity was 7.34% (inactive). In the case of `COCCCNC(=O)C1CC(=O)N(CCc2ccc(F)cc2)C1` (stereo unspecified), the activity is reported as -2.65% (inactive). For `Cc1cc2nc(C(F)(F)F)cc(-c3cccs3)n2n1`, the activity was -15.7% (inactive). In the case of `CCN(C(=O)COc1ccc(C(=O)c2ccccc2)cc1)c1ccccc1`, the activity is reported as 51.2% (active). `CCN(CC)P(=O)(Oc1cccc(C)c1)N(CC)CC` was tested, and the activity was 2.59% (inactive). `CCc1ccccc1NC(=O)/C(=C/c1ccccc1)c1ccccc1` was tested, and the activity was 58.2% (active). In the case of `CC(=O)c1nn(-c2ccc(C)cc2)cc1C(=O)c1cccc(Br)c1`, the activity is reported as 8.28% (inactive). In the case of `Cc1ccccc1-n1nnnc1SCCCC(=O)c1ccc(F)cc1`, the activity is reported as 21.7% (inactive). For `Cc1c(NC(=O)C(C)OC(=O)c2c3c(nc4ccccc24)CCC(C)C3)c(=O)n(-c2ccccc2)n1C` (stereo unspecified), the activity was 3.41% (inactive). For `CC1CC(C)(C)n2c(O)c(N=NC(N)=S)c3cccc1c32` (stereo unspecified), the activity was -5.67% (inactive). With `COc1c(C)c2c(c(O)c1C/C=C(\C)CCC(=O)O)C(=O)OC2` the activity was 5.68% (inactive). `CN(CC(=O)N1CCN(c2ccccc2)CC1)S(=O)(=O)c1cccs1` was tested, and the activity was 3.69% (inactive). `CC(C)CCNC(=O)C(C)N(C(=O)Cn1nnc(-c2ccc(F)cc2)n1)C1CCCC1` (stereo unspecified) was tested, and the activity was 21.2% (inactive). For `COc1cc(NC(=O)C2=C(C)OCCS2)c(Cl)cc1C(=O)NCCN1CCN(C)CC1`, the activity was -0.826% (inactive). In the case of `CCCn1c(SCC(=O)c2ccc3c(c2)OCCO3)nnc1C(C)C`, the activity is reported as 9.18% (inactive). With `Cc1ccccc1N1CC(C(=O)Nc2ccc(S(=O)(=O)N3CCCC3)cc2)CC1=O` (stereo unspecified) the activity was 10.6% (inactive). `CCOc1ccc(NC(=O)CCC(=O)NNC(=O)NC2CCCCC2)cc1` was tested, and the activity was -4.6% (inactive). In the case of `O=C(NC(c1ccc(Cl)cc1)P(=O)(Oc1ccccc1)Oc1ccccc1)OCc1ccccc1` (stereo unspecified), the activity is reported as -6.44% (inactive). With `CC1CCCC(C)N1/N=C/c1ccccc1OC(F)F` (stereo unspecified) the activity was -8.42% (inactive). For `COC(=O)[C@H](C)[C@H]1C[C@]1(C)[C@H](NC(=O)OCc1ccccc1)c1ccccc1`, the activity was 16.4% (inactive). For `COc1ccc(N=C2C=CC(=O)O2)cc1`, the activity was 1.67% (inactive). In the case of `CCOC(=O)c1nn(-c2cccc(C)c2)cc1C(=O)c1ccccc1`, the activity is reported as 67.3% (active). For `CC(=O)Nc1ccc(SC[C@H](Cc2ccccc2)N2CC[C@@H](C)CCC2=O)cc1`, the activity was 25.8% (inactive). For `CCC1(C)NC(=O)N(CC(=O)N2CCN(c3cccc(Cl)c3)CC2)C1=O` (stereo unspecified), the activity was 2.38% (inactive). In the case of `Fc1ccc2cnc(-c3ccccc3)cc2c1`, the activity is reported as 5.85% (inactive). With `O=C(CC1C(=O)NCCN1C(=O)c1ccc([N+](=O)[O-])cc1)Nc1cccc(Cl)c1` (stereo unspecified) the activity was -5.36% (inactive). `C=CCN(C(=O)c1cc(C)cc(C)c1)C1(C(=O)Nc2ccccc2)CCN(C(C)C)CC1` was tested, and the activity was -1.88% (inactive). With `CCOc1ccccc1OCC(=O)Nc1ccccc1C(=O)NC1CC1` the activity was -3.16% (inactive). `COc1ccc(CCNC(=O)C(=O)NCC2CCNCC2)cc1OC` was tested, and the activity was 0.788% (inactive). With `Cc1nc2c(ncn2-c2ccccc2)c(=O)n1NC(=O)CN1CCCC1` the activity was -2.1% (inactive). `c1cc2c(cc1C1OCC3C(c4ccc5c(c4)OCO5)OCC13)OCO2` (stereo unspecified) was tested, and the activity was 21.1% (inactive). With `CC(=O)c1ccc(NC(=O)C2CCCN2S(=O)(=O)c2cccs2)cc1` (stereo unspecified) the activity was -1.65% (inactive). With `C[N+]1(CCNC(=O)/C=N/O)CCCCC1` the activity was 3.78% (inactive). In the case of `Cc1ccc(OCC(=O)Nc2ccccc2C(=O)NC2CC2)cc1`, the activity is reported as -5.78% (inactive). `Cc1ccc(S(=O)(=O)N2CCC(Oc3ccc(-n4cnnn4)cc3)CC2)cc1` was tested, and the activity was 9.39% (inactive). `CCOc1nnc(C)c2c(C)n(-c3cccc(Cl)c3)nc12` was tested, and the activity was 0.181% (inactive). With `CN1CCN(S(=O)(=O)c2cccc(C(=O)Nc3sccc3C#N)c2)CC1` the activity was -7.33% (inactive). For `CCOc1ccc(S(=O)(=O)N2CCCCC2)cc1NC(=O)CN1CCCC1c1cccs1` (stereo unspecified), the activity was 9.92% (inactive). In the case of `COC(=O)Nc1ccc(S(=O)(=O)N2CCN(CCN3C(=O)C4C5C=CC(C5)C4C3=O)CC2)cc1` (stereo unspecified), the activity is reported as 0.176% (inactive). `CCn1ncc(C2=NOC(C(=O)Nc3ccccc3C(=O)OC)C2)c1C` (stereo unspecified) was tested, and the activity was 16.1% (inactive). In the case of `Cc1cccn2cc(-c3cccc(S(=O)(=O)N4CCCCC4)c3)nc12`, the activity is reported as 23.2% (inactive). `CCC1C=C(c2ccccc2)C=CN=C1N(CC)CC` (stereo unspecified) was tested, and the activity was 0.893% (inactive). `CC(=O)c1cccc(OCC(=O)OCC(=O)Nc2cc(S(=O)(=O)N3CCCCC3)ccc2C)c1` was tested, and the activity was 29.7% (inactive). In the case of `CC(=O)Oc1ccc(OC(C)=O)c2c1C1C=CC2CC1`, the activity is reported as -5.11% (inactive).
